Experimental findings from PubChem BioAssay (EPA / NIEHS) are described below.

Results filed as inconclusive are left out. Some structures have more than one record in an assay (separate samples or runs), and their calls can disagree. Calls of active or inactive are those of the source. How the source made its calls: active means hit-call score of the fitted dose curve at least 0.9, where 1 is the maximum; inconclusive means response in the unintended direction; inactive means score below 0.9.

The target of test [1] is human Thyroid Receptor Alpha (TRa), THRA (gene 7067) (UniProt P10827). The test is described as follows: NVS_NR_hTRa_Antagonist: NovaScreen (NVS) Nuclear Receptor Binding Assay for human Thyroid Receptor Alpha Antagonism (TRa) (AID 2283362). The procedure, abridged: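 Cell-free binding assay on extracted receptor protein, read 1 h after chemical dosing by AlphaLISA chemiluminescence; loss of signal relative to DMSO baseline marks antagonism. Primary screen ran in duplicate at 25 uM, with concentration series for actives.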
human Thyroid Receptor Alpha (TRa), THRA (gene 7067), sequence (P10827 whole entry, looked up): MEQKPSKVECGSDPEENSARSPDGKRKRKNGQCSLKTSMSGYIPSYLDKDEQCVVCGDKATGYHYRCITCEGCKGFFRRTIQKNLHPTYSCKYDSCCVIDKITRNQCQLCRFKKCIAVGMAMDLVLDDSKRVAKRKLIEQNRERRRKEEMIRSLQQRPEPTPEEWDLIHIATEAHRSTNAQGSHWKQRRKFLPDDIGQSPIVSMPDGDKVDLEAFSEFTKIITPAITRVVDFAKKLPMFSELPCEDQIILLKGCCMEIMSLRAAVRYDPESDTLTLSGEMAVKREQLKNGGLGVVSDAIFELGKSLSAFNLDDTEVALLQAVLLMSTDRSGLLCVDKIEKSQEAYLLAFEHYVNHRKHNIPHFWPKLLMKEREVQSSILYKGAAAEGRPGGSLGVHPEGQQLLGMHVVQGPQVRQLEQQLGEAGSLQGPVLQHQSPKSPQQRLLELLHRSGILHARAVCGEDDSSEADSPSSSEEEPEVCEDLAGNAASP

Test [2] deals with Peroxisome proliferator-activated receptor gamma (Homo sapiens) (UniProt P37231). Put plainly: NVS_NR_hPPARg: NovaScreen (NVS) Nuclear Receptor Binding Assay for human Peroxisome Proliferator-activated Receptor gamma (PPARg) (AID 2283370). In short, it runs like this:
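Cell-free binding to extracted PPARg protein, read by fluorescence polarization 2 h after dosing; loss of signal relative to DMSO baseline marks displacement. Primary screen in duplicate at 25 uM, actives retested in concentration series.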

Test [3] addresses Nuclear receptor subfamily 1 group I member 2 (Homo sapiens) (UniProt O75469). The test is described as follows: NVS_NR_hPXR: NovaScreen (NVS) Nuclear Receptor Binding Assay for human Pregnane X Receptor (PXR) (AID 2283365).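 Further: a drop in FRET signal versus DMSO baseline means the compound binds.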 In short, it runs like this:
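Cell-free binding assay with extracted human PXR protein, read by TR-FRET 2 h after dosing; loss of signal relative to DMSO baseline indicates binding. Primary screen at 25 uM in duplicate, actives retested in concentration series.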

For test [4], the target named is Glucocorticoid receptor (Homo sapiens) (UniProt P04150). The test is described as follows: NVS_NR_hGR: NovaScreen (NVS) Nuclear Receptor Binding Assay for human Glucocorticoid Receptor (GR) (AID 2283363).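 On AC50: activity is loss of specific radioligand binding signal relative to DMSO.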 In short, it runs like this: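 Compounds first tested in duplicate at 25 uM, actives followed up in concentration series. Binding to extracted GR protein measured as competitive radioligand displacement, filter scintillation read 16 h post-dosing, normalised to DMSO.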
Glucocorticoid receptor (Homo sapiens), sequence (P04150 whole entry, looked up): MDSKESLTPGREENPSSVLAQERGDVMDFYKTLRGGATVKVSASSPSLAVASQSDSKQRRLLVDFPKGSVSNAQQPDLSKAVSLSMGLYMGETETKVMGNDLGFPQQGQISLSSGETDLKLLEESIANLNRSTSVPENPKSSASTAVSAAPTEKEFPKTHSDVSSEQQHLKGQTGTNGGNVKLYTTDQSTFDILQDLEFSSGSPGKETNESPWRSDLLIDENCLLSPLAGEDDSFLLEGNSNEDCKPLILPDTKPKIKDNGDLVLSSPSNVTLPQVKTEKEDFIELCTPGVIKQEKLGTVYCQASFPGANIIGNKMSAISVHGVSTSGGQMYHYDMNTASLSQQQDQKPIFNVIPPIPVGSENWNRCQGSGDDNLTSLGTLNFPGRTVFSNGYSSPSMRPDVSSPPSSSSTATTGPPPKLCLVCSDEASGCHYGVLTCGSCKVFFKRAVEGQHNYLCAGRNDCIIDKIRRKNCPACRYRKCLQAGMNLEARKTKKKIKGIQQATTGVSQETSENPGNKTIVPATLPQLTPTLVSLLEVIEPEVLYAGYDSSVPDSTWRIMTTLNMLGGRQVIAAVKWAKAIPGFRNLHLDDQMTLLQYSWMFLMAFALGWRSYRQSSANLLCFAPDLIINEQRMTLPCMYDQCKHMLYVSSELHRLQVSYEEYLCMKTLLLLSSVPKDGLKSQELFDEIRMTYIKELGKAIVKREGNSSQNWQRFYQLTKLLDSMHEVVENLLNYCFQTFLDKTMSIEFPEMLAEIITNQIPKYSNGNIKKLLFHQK

In test [5] the target is rat Androgen Receptor (AR), Ar (gene 24208) (UniProt P15207). Put plainly: NVS_NR_rAR: NovaScreen (NVS) Nuclear Receptor Binding Assay for rat Androgen Receptor (AR) (AID 2283366). The procedure, abridged:
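Actives from a duplicate single-concentration (25 uM) primary run went on to concentration series. Displacement of radioligand was counted by filtration and scintillation, 18 h post-dose, using prostate extracts from testosterone-pretreated rats, with DMSO as baseline.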

The target of test [6] is rat Serotonin Transporter (SERT), Slc6a4 (gene 25553) (UniProt P31652). The test is described as follows: NVS_TR_rSERT: NovaScreen (NVS) Transporter Assay for rat Serotonin Transporter (SERT) (AID 2283375). The procedure, abridged: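 Rat forebrain membranes were incubated with test chemical for 1 hour; radioligand binding to SERT was measured by filter-based scintillation counting. Primary screen ran in duplicate at 25 uM, with actives followed up in concentration series; DMSO served as negative control.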
rat Serotonin Transporter (SERT), Slc6a4 (gene 25553), sequence (P31652 whole entry, looked up): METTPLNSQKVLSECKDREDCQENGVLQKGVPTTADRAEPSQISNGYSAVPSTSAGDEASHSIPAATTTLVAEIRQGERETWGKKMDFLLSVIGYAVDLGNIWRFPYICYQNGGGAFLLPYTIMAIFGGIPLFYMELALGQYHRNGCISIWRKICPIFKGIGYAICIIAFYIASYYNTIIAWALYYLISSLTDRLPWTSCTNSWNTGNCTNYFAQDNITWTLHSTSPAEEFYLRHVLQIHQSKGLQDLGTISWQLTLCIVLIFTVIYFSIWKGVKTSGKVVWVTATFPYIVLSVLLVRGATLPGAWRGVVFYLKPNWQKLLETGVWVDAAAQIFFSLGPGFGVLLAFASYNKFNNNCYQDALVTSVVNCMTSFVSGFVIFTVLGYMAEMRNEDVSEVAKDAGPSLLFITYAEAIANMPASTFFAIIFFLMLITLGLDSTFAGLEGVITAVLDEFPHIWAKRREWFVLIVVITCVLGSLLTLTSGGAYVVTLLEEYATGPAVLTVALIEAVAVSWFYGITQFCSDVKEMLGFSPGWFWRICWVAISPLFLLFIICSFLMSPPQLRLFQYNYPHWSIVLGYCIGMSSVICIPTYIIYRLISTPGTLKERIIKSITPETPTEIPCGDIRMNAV

Peroxisome proliferator-activated receptor gamma (Homo sapiens), sequence (P37231 whole entry, looked up): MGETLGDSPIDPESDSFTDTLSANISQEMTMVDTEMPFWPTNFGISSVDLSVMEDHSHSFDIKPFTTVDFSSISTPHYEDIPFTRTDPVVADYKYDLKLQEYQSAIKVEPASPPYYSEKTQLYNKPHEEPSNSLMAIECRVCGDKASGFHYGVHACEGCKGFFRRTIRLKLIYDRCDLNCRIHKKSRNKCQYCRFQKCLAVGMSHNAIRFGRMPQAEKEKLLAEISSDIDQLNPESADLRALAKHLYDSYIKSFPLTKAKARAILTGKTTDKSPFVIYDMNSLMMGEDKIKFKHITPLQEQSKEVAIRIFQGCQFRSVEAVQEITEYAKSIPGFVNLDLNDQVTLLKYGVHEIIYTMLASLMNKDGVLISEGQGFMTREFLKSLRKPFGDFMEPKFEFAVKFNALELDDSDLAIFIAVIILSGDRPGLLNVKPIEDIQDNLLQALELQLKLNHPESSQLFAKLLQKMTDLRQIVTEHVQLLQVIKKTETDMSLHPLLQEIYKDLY
rat Androgen Receptor (AR), Ar (gene 24208), sequence (P15207 whole entry, looked up): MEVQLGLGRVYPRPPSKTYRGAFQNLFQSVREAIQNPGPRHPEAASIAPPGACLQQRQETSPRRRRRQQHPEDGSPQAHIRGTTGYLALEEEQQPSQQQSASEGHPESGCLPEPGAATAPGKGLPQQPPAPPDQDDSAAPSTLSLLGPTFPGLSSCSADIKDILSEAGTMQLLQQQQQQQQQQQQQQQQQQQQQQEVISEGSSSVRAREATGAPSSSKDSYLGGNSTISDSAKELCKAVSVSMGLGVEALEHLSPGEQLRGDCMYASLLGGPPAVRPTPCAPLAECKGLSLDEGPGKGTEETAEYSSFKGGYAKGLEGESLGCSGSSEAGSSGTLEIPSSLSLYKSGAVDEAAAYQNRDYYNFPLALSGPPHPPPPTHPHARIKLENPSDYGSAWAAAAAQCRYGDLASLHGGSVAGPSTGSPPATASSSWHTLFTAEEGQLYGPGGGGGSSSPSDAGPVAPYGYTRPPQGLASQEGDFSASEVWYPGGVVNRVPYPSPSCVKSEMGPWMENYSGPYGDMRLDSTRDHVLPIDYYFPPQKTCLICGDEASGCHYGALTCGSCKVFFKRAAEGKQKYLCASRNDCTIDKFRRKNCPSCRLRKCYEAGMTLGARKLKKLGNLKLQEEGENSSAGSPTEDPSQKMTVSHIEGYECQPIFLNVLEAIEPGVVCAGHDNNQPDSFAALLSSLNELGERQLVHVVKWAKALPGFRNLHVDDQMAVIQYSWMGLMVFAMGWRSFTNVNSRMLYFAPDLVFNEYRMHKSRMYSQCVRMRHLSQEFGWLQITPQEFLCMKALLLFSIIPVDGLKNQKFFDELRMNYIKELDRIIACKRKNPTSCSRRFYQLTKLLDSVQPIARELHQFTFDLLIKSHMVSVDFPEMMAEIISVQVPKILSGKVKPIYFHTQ
Nuclear receptor subfamily 1 group I member 2 (Homo sapiens), sequence (O75469 whole entry, looked up): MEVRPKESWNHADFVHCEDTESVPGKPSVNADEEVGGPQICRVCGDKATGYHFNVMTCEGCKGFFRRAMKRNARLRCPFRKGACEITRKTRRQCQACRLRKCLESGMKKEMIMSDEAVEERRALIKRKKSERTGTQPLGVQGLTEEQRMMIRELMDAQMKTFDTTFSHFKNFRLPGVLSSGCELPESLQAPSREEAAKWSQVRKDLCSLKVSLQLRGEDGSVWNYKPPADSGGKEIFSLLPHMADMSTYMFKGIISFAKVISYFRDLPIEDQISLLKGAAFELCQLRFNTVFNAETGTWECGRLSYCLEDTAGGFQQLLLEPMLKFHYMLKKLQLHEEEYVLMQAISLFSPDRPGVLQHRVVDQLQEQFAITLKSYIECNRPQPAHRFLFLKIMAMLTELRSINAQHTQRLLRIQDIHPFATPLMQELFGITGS

Turning to `COc1ccccc1N=Nc1c(S(=O)(=O)O)cc2cc(S(=O)(=O)O)cc(NC(C)=O)c2c1O`, the AC50 in test [1] was 8.29 µM (active). Also, the compound was classed as inactive in test [2].

Regarding `CC(C)c1ccccc1O`, in test [3], the outcome was inactive.

Take `COc1ccc(N=Nc2cc(C)c(N=Nc3ccc(S(=O)(=O)O)cc3)cc2OC)cc1`: the AC50 in test [4] is 1.91 µM (active); in test [3], 8.57 µM (active). In addition, in test [2], the result was inactive.

`CCc1ccc(O)cc1`: the call in test [3] was inactive.

As for `O=C1NC2NC(=O)NC2N1` (stereo not drawn), the outcome in test [3] was inactive.

`CCOc1ccc(NC(=O)CC(C)=O)cc1`: the concentration at half-maximal activity (AC50) in test [4] is 1.99 µM (active).

Turning to `O=C(O)c1ccc(O)cc1`, the compound was classed as inactive in test [3].

As for `Oc1c(Cl)cc(Cl)c(Cl)c1Cc1c(O)c(Cl)cc(Cl)c1Cl`, the AC50 in test [4] was 4.34 µM (active); in test [5] it was 2.06 µM (active).

On to `CCCCCCCCN1CCCC1=O`, for which, in test [3], the call was inactive.

As to `CCC(=O)O[C@@H]1C[C@H]2CC[C@]1(C)C2(C)C`, the compound was classed as inactive in test [4] and in test [2].

For `Nc1ccc2cc(S(=O)(=O)O)cc(O)c2c1N=Nc1ccccc1C(F)(F)F`, the figures for the half-maximal activity concentration (AC50) in test [1], in test [4] and in test [2] were 20 µM (active), 5.65 µM (active) and 2.32 µM (active), respectively.

As to `CSCCC=O`, the call in test [3] and in test [2] was inactive.

As to `CCCCCCCCC=CCCCCCCCC1=NCCN1CCO`, the results for the AC50 in test [4] and in test [5] were 5.02 µM (active) and 7.33 µM (active), respectively.

On to `OCCc1ccccc1`, for which, in test [3], the compound was classed as inactive.

On to `CCCCC(CC)COC(=O)c1ccc(O)cc1` (stereo not drawn), for which, in test [4], the AC50 was 3.11 µM (active). In addition, the call in test [3] was inactive.

For the compound `OC[C@H]1O[C@@H]2O[C@H]3[C@H](O)[C@@H](O)[C@@H](O[C@H]4[C@H](O)[C@@H](O)[C@@H](O[C@H]5[C@H](O)[C@@H](O)[C@@H](O[C@H]6[C@H](O)[C@@H](O)[C@@H](O[C@H]7[C@H](O)[C@@H](O)[C@@H](O[C@H]8[C@H](O)[C@@H](O)[C@@H](O[C@H]9[C@H](O)[C@@H](O)[C@@H](O[C@H]1[C@H](O)[C@H]2O)O[C@@H]9CO)O[C@@H]8CO)O[C@@H]7CO)O[C@@H]6CO)O[C@@H]5CO)O[C@@H]4CO)O[C@@H]3CO`, the compound was classed as inactive in test [1]. For the same compound, the AC50 in test [3] is 4.18 µM (active).

As to `Oc1ccc2cc(SSc3ccc4cc(O)ccc4c3)ccc2c1`, the result in test [1], in test [3] and in test [2] was inactive.

In the case of `CC1(C)C(=O)N(Cl)C(=O)N1Br`, the compound was called inactive in test [1].

As for `CCCCCCCC(=O)OCC(O)CO` (stereo not drawn), the call in test [3] was inactive.

`CC(C)CCCCCCc1ccc(OCCOCCO)cc1`: in test [3], the compound was classed as inactive.

`[O-]n1ccccc1=S.[O-]n1ccccc1=S.[Zn+2]`: the half-maximal activity concentration (AC50) was 1.1 µM (active) in test [1] and 0.776 µM (active) in test [4].

`CCC(C)c1cc([N+](=O)[O-])cc([N+](=O)[O-])c1OC(=O)OC(C)C` (stereo not drawn): the AC50 in test [4] was 5.81 µM (active).

For the compound `CCCCC(CC)COC(C)=O` (stereo not drawn), the compound was called inactive in test [3].

As to `Clc1ccc(C(c2ccccc2Cl)C(Cl)Cl)cc1` (stereo not drawn), the compound was classed as inactive in test [3].

For the compound `Cc1cc(S(=O)(=O)O)ccc1N=Nc1c(O)ccc2ccccc12`, in test [1], the concentration at half-maximal activity (AC50) was 17.6 µM (active).

As for `O=P(O)(O)O`, the compound was called inactive in test [3].

In the case of `O=C(Nc1ccc2c(O)c(N=Nc3ccc(N=Nc4ccc(S(=O)(=O)O)cc4)cc3)c(S(=O)(=O)O)cc2c1)c1ccccc1`, the AC50 is 9.08 µM (active) in test [1] and 1.19 µM (active) in test [3]. Besides, in test [2], the result was inactive.

Consider `Cc1ccc(S(=O)(=O)Oc2ccc(N=Nc3ccc(-c4ccc(N=Nc5c(O)ccc6cc(S(=O)(=O)O)cc(S(=O)(=O)O)c56)c(C)c4)cc3C)cc2)cc1`, for which the AC50 in test [1] was 3.09 µM (active); in test [4], 0.548 µM (active); in test [3], 0.701 µM (active); in test [5], 0.463 µM (active). Also, the compound was called inactive in test [2].

With `CCCCCCCCc1ccc(S(=O)(=O)O)cc1`, the AC50 in test [4] was 17 µM (active); in test [2] it was 4.22 µM (active). Further, in test [2], the compound was called inactive.

For the compound `CCCCCCCCCCCCCCN(CCO)CCO`, in test [4], the concentration at half-maximal activity (AC50) is 8.13 µM (active). Further, the call in test [3] was inactive.

For the compound `Nc1ccc(N)c2c1C(=O)c1ccccc1C2=O`, in test [1], the outcome was inactive.

In the case of `C=C(C)[C@H]1CC=C(C)C(=O)C1`, the call in test [5] was inactive.

As to `CCOC(=O)C1OC1c1ccccc1` (stereo not drawn), the compound was classed as inactive in test [3].

As to `CCOc1ccc(N=Nc2ccc(C=Cc3ccc(N=Nc4ccc(OCC)cc4)cc3S(=O)(=O)O)c(S(=O)(=O)O)c2)cc1`, the results for the AC50 in test [1], in test [4] and in test [3] were 14.1 µM (active), 3.4 µM (active) and 0.695 µM (active), respectively. Further, in test [2], the call was inactive.

As for `CC(CN=Cc1ccccc1O)N=Cc1ccccc1O` (stereo not drawn), the result in test [1] was inactive.

Consider `C=C1CC[C@H](O)C/C1=C/C=C1\CCC[C@]2(C)[C@@H]([C@H](C)/C=C/[C@H](C)C(C)C)CC[C@@H]12`, for which the results for the half-maximal activity concentration (AC50) in test [4] and in test [3] were 25 µM (active) and 12 µM (active), respectively. Moreover, in test [2], the compound was called inactive.

In the case of `CCCCCCCCCCCCN1CCCCCC1=O`, in test [3], the result was inactive.

As for `Cc1ccc(S(N)(=O)=O)cc1`, the compound was called inactive in test [4] and in test [3].

`COc1ccc(CCN2CCC(Nc3nc4ccccc4n3Cc3ccc(F)cc3)CC2)cc1`: the AC50 in test [6] is 2.26 µM (active).
